Measurements from PubChem BioAssay AID602449 (Sanford-Burnham Center for Chemical Genomics, 2012).
Where “and” joins values, the source holds several entries; their conditions need not be identical. Equal values may be shown once. Hit rate of the full screen: of about 360,000 compounds, about 5,000 (1.4%) were called active.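 How the source made its calls: active means inhibition of 50% or more, scaled per plate between neutral and stimulator controls; inactive means the rest.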 The list comes from a sample in which actives are over-represented; it also holds similar structures and randomly drawn compounds. More than one record can exist for a structure, and the calls need not agree.

Assay: blockers of Ca2+-induced mitochondrial swelling – biochemical, isolated mouse mitochondria, absorbance, primary screen (AID 602449);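 further: 0% = DMSO wells given calcium and 100% = 1 mM EGTA wells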
Conditions: 30 min, at 10 µM, stronger effect = higher value

| SMILES | inhibition |
| --- | --- |
| Cc1cc(C)c2c(=O)[nH]c(SCC(=O)Nc3ccc(Br)cc3)nc2n1 | 4.4% (inactive) |
| CC(=N\NC(=O)c1cc(Br)ccc1O)/C(=N/O)C(=O)Nc1ccccc1 | 76.8% (active) |
| Cn1c(N2CCOCC2)c(C=O)c2ccccc21 | -0.1% (inactive) |
| Cc1ccc(C(=O)N2CCN(C3CCCCC3)CC2)s1 | -0.6% (inactive) |
| Cn1c(=O)c2c(nc(CN3CCOCC3)n2Cc2ccccc2)n(C)c1=O | 0.1% (inactive) |
| COc1ccc(NC(=O)CN(C)C(=O)Cc2coc3cc(C)c(C)cc23)cc1 | -0.3% (inactive) |
| COc1ccccc1CNC(=O)CCCNS(=O)(=O)c1cccc2nsnc12 | -0.6% (inactive) |
| CC(C)N(C(=O)[C@H]1C[C@H](CC(=O)NC(C)(C)C)C(=O)N2CCc3c([nH]c4ccc(Cl)cc34)[C@]12C)C(C)C | -1.7% (inactive) |
| CCOC(=O)C1CCN(C(=O)CSc2cc(=O)n(C)c3ccccc23)CC1 | 0.5% (inactive) |
| O=S1(=O)CC(N2CCC(Cc3ccccc3)CC2)CN1Cc1ccccc1 (stereo not given) | 0.9% (inactive) |
| O=C(CCC(=O)N1CCCC1)Nc1ccc([N+](=O)[O-])cc1 | -1.4% (inactive) |
| CC[C@@H](C)[C@@H]1CN([C@@H](C)CN2CCC[C@H]2CN2C(N)=NC[C@H]2C(C)C)C(=N)N1CCc1ccc(Cl)c(Cl)c1 | -0.6% (inactive) |
| CCOC(=O)C1=C(CC)Nc2ccccc2N=C1N | 1.2% (inactive) |
| CC(C)CC(=O)Nc1ccc(Cc2ccncc2)cc1 | 1.5% (inactive) |
| Cc1ccc(S(=O)(=O)N(C)C)cc1NC(=O)COC(=O)/C=C/c1cccs1 | -1.3% (inactive) |
| O=C(NNC(=S)NC1CCCCC1)c1ccccc1Cl | 0.2% (inactive) |
| CCCc1nc2scc(-c3ccc(C)cc3)c2c(=O)n1N | 89.9% (active) |
| COc1ccc(-c2n[nH]c3c2CN(C(=O)c2ccc(F)cc2)CC3)cc1 | 1.2% (inactive) |
| CCOC(=O)c1cc2cc(-c3c(C(=O)OCC)oc4cc(O)cc(O)c4c3=O)ccc2o1 | 50.9% (active) |
| CCCC1OC23CCCCC2C(C#N)(C#N)C1(C#N)C(=N)O3 (stereo not given) | 0.5% (inactive) |
| COc1ccc(C2(C)ON(c3ccccc3C(F)(F)F)C2=O)cc1 (stereo not given) | -1.7% (inactive) |
| COc1ccc(NC(=O)c2cccc(Cl)c2)c[n+]1[O-] | 1.1% (inactive) |
| CCCC(C)C(=O)OCC(=O)Nc1c(Br)cc(C)cc1Br (stereo not given) | -0.2% (inactive) |
| COc1ccc(-c2nc3cnccn3c2NC2CCCCC2)cc1-c1cccc(Cl)c1 | 2% (inactive) and -0.2% (inactive) |

| SMILES | inhibition |
| --- | --- |
| O=C(O)c1ccc([N+](=O)[O-])cc1Sc1ccsc1 | 0.7% (inactive) |
| CCCCCc1c(Cc2ccccc2)ncn1CCc1ccccc1OC | 85.6% (active) |
| CNS(=O)(=O)c1ccc(C(=O)NCC(=O)NCCc2ccc3c(c2)OCCO3)cc1 | -1.7% (inactive) |
| O=C(OC1CC2CC1[C@H]1CCCCN1C2=O)N1CCOCC1 (stereo not given in full) | -3% (inactive) |
| CCC(C)(C)c1ccc(Oc2ccc(NC(=O)COC(=O)C3=COCCO3)cc2)cc1 | 79.2% (active) |
| Cc1ccc(OC(=O)c2c(C)nn(-c3ccccc3)c2C)cc1 | -0.9% (inactive) |
| Cc1ccc(S(=O)(=O)N2CCOCC2)cc1NC(=O)COC(=O)c1cnccn1 | -1% (inactive) |
| COc1cccc(-c2cnc(OC(C)(C)C)nc2OC(C)(C)C)c1 | -0.3% (inactive) |
| Cc1nc(N2CCC(C)CC2)c2c(C)c(C(=O)Nc3cc(F)ccc3C)sc2n1 | 13.5% (inactive) |
| CCCCCC(O)c1cccc(OCc2ccc3ccccc3n2)c1 (stereo not given) | 50.9% (active) |
| CC(C(=O)Nc1ccc(O)c(C(=O)O)c1)N1C(=O)/C(=C/c2cccs2)SC1=S (stereo not given) | -1.2% (inactive) |
| COc1ccc(C(C)C)cc1S(=O)(=O)Nc1ncn[nH]1 | -0.4% (inactive) |
| CCC/C(C)=N\Nc1nc2c(c(=O)n(C)c(=O)n2C)n1C | 4.6% (inactive) |
| COC(=O)[C@@]12C[C@@H](CC(=O)NCc3cccc(C(F)(F)F)c3)C(=O)N(Cc3ccco3)C1=CCC(C)(C)C2 | -0.5% (inactive) |
| Cc1ccc(-n2cc(CN(C)Cc3nccn3C)c(-c3cccc(C)c3)n2)cc1 | 0.5% (inactive) |
| COc1ccc(-c2onc(C)c2-c2ccc3c(c2)OCCO3)c(O)c1 | 3.2% (inactive) |
| O=C(Nc1cccc(F)c1)c1coc(=O)c(Br)c1 | 92.1% (active) |
| Cc1nn(C)cc1C(=O)NNC(=S)Nc1ccc(Cl)cc1 | 1.7% (inactive) |
| COc1ccc(NS(=O)(=O)c2ccc(N3CCN(CCO)CC3)c([N+](=O)[O-])c2)cc1 | 2.1% (inactive) |
| COc1ccc(NS(=O)(=O)c2ccc(NC(=O)c3ccc(N(C)S(C)(=O)=O)cc3)cc2)cc1 | 21.3% (inactive) |
| O=C(c1cc(-c2cccc(O)c2)on1)N1CCc2ccccc2C1 | 59.3% (active) |
| COc1ccc(CN(Cc2ccco2)S(=O)(=O)c2ccc(S(=O)(=O)N3CCCC3)cc2)cc1 | 11.4% (inactive) |
| CC(=O)c1cccc(NC(=O)[C@@H](NC(N)=O)C(C)C)c1 | 0.5% (inactive) |
| O=C(Nc1cccc(C(F)(F)F)c1)c1ccc(N2CCNCC2)c([N+](=O)[O-])c1 | 69.8% (active) |

| SMILES | inhibition |
| --- | --- |
| Cc1cc(F)ccc1N1CCC(N2CCN(C)C(CCO)C2)CC1 (stereo not given) | 0% (inactive) |
| COc1ccccc1NC(=O)C1=C(C)Nc2nc3ccccc3n2C1c1cccs1 (stereo not given) | 0.9% (inactive) |
| COC(=O)c1ccc(NC(=O)c2ccccc2NS(=O)(=O)c2ccccc2)cc1 | 102% (active) |
| CN(CC(=O)Nc1cccc(F)c1)C(=O)C1=COCCO1 | -2.6% (inactive) |
| Cc1ccc(C)c(S(=O)(=O)N2CCN(CC(=O)Nc3ccc([N+](=O)[O-])cc3)CC2)c1 | 7.1% (inactive) |
| O=S(=O)(Nc1ccccc1)c1ccc(NS(=O)(=O)c2cccs2)cc1 | -0.1% (inactive) |
| Cc1ccc(-c2cc(C(=O)NCc3cn(C)nc3C)c3cc(Br)ccc3n2)cc1 | 1.7% (inactive) |
| CCCCc1nc(NCc2ccccc2)c(C#N)c2c1CCCC2 | 5.4% (inactive) |
| CCOC(=O)N1CCN(C(=O)C2CCN(c3ncnc4c3sc3cccc(F)c34)CC2)CC1 | 50% (active) |
| CCCCOC(=O)c1[nH]c(C)c(C(=O)OC)c1C | 1.6% (inactive) |
| Cc1nc(Nc2ccccc2C)c2cnn(C)c2n1 | -0.2% (inactive) |
| Cc1ccnc(NC(=O)CCC(=O)N(CC(=O)NCc2ccccc2)Cc2ccco2)c1 | -0.3% (inactive) |
| COc1cc(C(=O)NCc2cc3cc(Cl)ccc3n2C)cc(OC)c1OC | 0.7% (inactive) |
| O=C(NCc1ccccc1Cl)NC(=O)c1csc([N+](=O)[O-])c1 | 1% (inactive) |
| COc1ccccc1P(=O)(c1ccccc1)c1ccccc1NC(C)=O (stereo not given) | 0.1% (inactive) |
| O=C(CSc1nc(=O)n2ccccc2n1)Nc1ccc2c(c1)OCCO2 | -1.6% (inactive) |
| CS(=O)(=O)c1sc(C(=O)NC(=S)Nc2ccc(OC(F)(F)F)cc2)c2c1C=CCC2 | 53.1% (active) |
| CCCCCCNCCn1cnc2c(N)ncnc21 | -0.8% (inactive) |
| Cn1nccc1C(=O)NC1CCCc2c1cnn2-c1ccc(F)cc1F (stereo not given) | 89.9% (active) |
| O=C(NC1CCN(Cc2ccccc2)CC1)c1ccc(Oc2cc(Cl)cc(Cl)c2)o1 | 10.6% (inactive) |
| Cc1nc(NCCN)c(C#N)c2c1COC(C)(C)C2 | -1% (inactive) |
| Cc1ccc(C(=O)c2ccc(N3CCN(C)CC3)c([N+](=O)[O-])c2)cc1 | 0.6% (inactive) |
| Cn1c2c(c(=O)n(C)c1=O)C(c1cccc(F)c1)C(C#N)=C(N)O2 (stereo not given) | 1.8% (inactive) |
| CN(CCc1ccccc1)C(=O)c1cccc(NC(=O)Cc2cccc(NC(=O)C3CCCN(C(=O)CCc4ccccc4)C3)c2)c1 (stereo not given) | -0.3% (inactive) |

| SMILES | inhibition |
| --- | --- |
| CCN(CC)S(=O)(=O)c1ccc(N(C)CCc2ccc(OC)c(OC)c2)nc1 | -2% (inactive) |
| O=C(Nc1nc(-c2ccc3c(c2)OCO3)cs1)c1ccncc1 | 72.3% (active) |
| Cc1occc1-c1nnc(SCC(=O)NC2(C#N)CCCC2)n1C | -0.8% (inactive) |
| C=C1c2c(Cl)ccc(O)c2C(O)=C2C(=O)[C@]3(O)C(O)=C(C(N)=O)C(=O)[C@@H](N(C)C)[C@@H]3[C@@H](O)C12 (stereo not given in full) | 80.1% (active) |
| CC(C)Oc1ccc(C(=O)Nc2cc(=O)n(C)c(=O)n2C)cc1 | -1.9% (inactive) |
| Cn1c(SCC(=O)N/N=C/c2ccc(O)c(O)c2)nc2ccccc21 | 2.9% (inactive) |
| O=C1CCCCC1Sc1ccc(Cl)cc1[N+](=O)[O-] (stereo not given) | -0.4% (inactive) |
| C/C(=N\NC(=O)c1ccc(C)cc1)C1C(=O)c2ccccc2C1=O | 57.8% (active) |
| COc1ccc(CNc2nccs2)cc1 | 0.7% (inactive) |
| COc1ccc(NC(=O)CSc2ccc(-c3ccco3)nn2)c(OC)c1 | 0.7% (inactive) |
| COc1cccc(NC(=O)CN(C)C(=O)CSCc2nc3scc(-c4cccs4)c3c(=O)[nH]2)c1 | -0.9% (inactive) |
| COc1ccc(-c2nc3cc(C)ccn3c2NC2CCCCC2)cc1SC1CCCCC1 | 14.7% (inactive) and 55.4% (active) |
| Fc1cccc(Cc2c(-c3cccc(Cl)c3)nc3ccc(Br)cn23)c1 | 2.5% (inactive) |
| O=C(COc1ccc(Cl)cc1)NCCS(=O)(=O)N1CCN(c2ccc(F)cc2)CC1 | 1.5% (inactive) |
| COc1cc(C(=O)NNC(=O)CN2C(=O)NC3(CCCC3)C2=O)cc(OC)c1OC | -0.8% (inactive) |
| CCOc1ccc(CN2CCN(Cc3ccon3)CC2CCO)cc1 (stereo not given) | -1.1% (inactive) |
| O=S(=O)(Nc1cccc(-c2ccc(N3CCOCC3)nn2)c1)c1ccc(Cl)c(Cl)c1 | -0.6% (inactive) |
| COC(=O)c1ccccc1NC(=O)CN(Cc1ccc(Cl)cc1)S(C)(=O)=O | 0.4% (inactive) |
| CC(NC(=S)Nc1ccccc1)C1COc2ccccc2O1 (stereo not given) | 83.4% (active) |
| Cc1cccc(C(=O)OC(C)CN2CCN(C)CC2)c1 (stereo not given) | -1.6% (inactive) |
| COc1ccc(OC)c(C(=O)NC2CCCc3c2cnn3-c2cc(C)cc(C)c2)c1 (stereo not given) | 1.5% (inactive) |
| C=CCn1c(N)cc(=O)nc1SCC(=O)Nc1cccc2ccccc12 | 0.1% (inactive) |
| COc1ccc(C(=O)NC2CC(C)(C)Cc3c2cnn3-c2ccccc2C)o1 (stereo not given) | -1.2% (inactive) |
